Test results reported in publication PMC5540273 (PLoS ONE, 2017).

Tests used:
Conditions in all cases: concentration: 1 μM,replicates: in singlicate; n = 1
[1] = system: T1, HASPIN
T1 construct: gene GSG2

[2] = system: HCK
[3] = system: HIPK1
[4] = system: HIPK2
[5] = system: HIPK3
[6] = system: HIPK4
[7] = system: HPK1
[8] = system: HUNK
[9] = system: ICK
[10] = system: IGF1R
[11] = system: T2, IKK-alpha
T2 construct: gene CHUK

[12] = system: T3, IKK-beta
T3 construct: gene IKBKB

[13] = system: T4, IKK-epsilon
T4 construct: gene IKBKE

[14] = system: INSRR
[15] = system: INSR
[16] = system: IRAK1
[17] = system: IRAK3
[18] = system: IRAK4
[19] = system: ITK
[20] = system: JAK1(JH1domain-catalytic)
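Note: KINOMEscan kinase panel screen.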

Compound | %Inh [1] [%] | %Inh [2] [%] | %Inh [3] [%] | %Inh [4] [%] | %Inh [5] [%] | %Inh [6] [%] | %Inh [7] [%] | %Inh [8] [%] | %Inh [9] [%] | %Inh [10] [%] | %Inh [11] [%] | %Inh [12] [%] | %Inh [13] [%] | %Inh [14] [%] | %Inh [15] [%] | %Inh [16] [%] | %Inh [17] [%] | %Inh [18] [%] | %Inh [19] [%] | %Inh [20] [%]
COc1cccc(OC)c1C(=O)Nc1cccc(-c2nn3ccccc3c2-c2ccnc(Nc3cccc(F)c3)n2)c1 [GSK361065] | 0 | 30 | 31 | 0 | 0 | 84 | 2 | 15 | 0 | 7 | 0 | 0 | 4 | 0 | 0 | 0 | 0 | 0 | 93.8 | 0
C[C@@H](Oc1cc(-n2cnc3cc(-c4cnn(C)c4)ccc32)sc1C(N)=O)c1ccccc1Cl [GSK580432] | 0 | 64 | 20 | 0 | 4 | 1 | 91.3 | 0 | 0 | 0 | 0 | 8 | 4 | 1 | 0 | 45 | 34 | 25 | 23 | 0
CS(=O)(=O)Nc1ccc(-c2ccnc3[nH]ccc23)cc1 [GSK993273] | 78 | 0 | 56 | 8 | 73 | 34 | 38 | 0 | 6 | 2 | 89 | 99.1 | 34 | 0 | 0 | 61 | 49 | 24 | 13 | 70
O=C(Nc1n[nH]c2cc(-c3ccco3)ccc12)C1CC1 [SB-737447] | 0 | 5 | 39 | 50 | 31 | 6 | 3 | 0 | 66 | 0 | 0 | 0 | 0 | 5 | 2 | 0 | 0 | 0 | 0 | 2
CS(=O)(=O)c1cccc(CNc2nc(Nc3ccc4c(c3)[C@@H]3C[C@@H]4CNC3=O)ncc2C(F)(F)F)c1 | 0 | 0 | 60 | 34 | 7 | 33 | 86 | 0 | 0 | 89 | 5 | 0 | 87 | 74 | 94.5 | 39 | 0 | 0 | 49 | 93
c1ccc(Oc2ccc(Nc3ccnc4ccc(-c5ccccn5)cc34)cc2)cc1 [GW407034] | 0 | 71 | 0 | 0 | 0 | 0 | 25 | 0 | 16 | 5 | 9 | 14 | 11 | 0 | 5 | 22 | 13 | 25 | 13 | 22
Cl.Nc1n[nH]c2cc(-c3ccccn3)ccc12 [GSK2189892] | 38 | 0 | 2 | 0 | 5 | 0 | 38 | 0 | 0 | 5 | 0 | 0 | 24 | 0 | 0 | 0 | 6 | 0 | 4 | 10
CCN1CCN(CCCC(=O)Nc2n[nH]c3nc(-c4ccc(O)cc4)c(Br)cc23)CC1 [SB-731579] | 0 | 0 | 75 | 57 | 0 | 0 | 8 | 0 | 93.3 | 0 | 0 | 0 | 0 | 0 | 0 | 0 | 0 | 0 | 98.8 | 23
COc1cc2c(Nc3ccc(NC(=O)c4ccccc4)cc3)ncnc2cc1OCCCN1CCOCC1 [GSK301329] | 0 | 0 | 15 | 0 | 3 | 79 | 15 | 0 | 2 | 15 | 0 | 4 | 0 | 0 | 0 | 5 | 26 | 11 | 26 | 0
Cn1ccc2ncnc(Oc3ccc(NC(=O)Nc4cccc(C(F)(F)F)c4)c(F)c3)c21 | 1 | 31 | 44 | 0 | 0 | 94.3 | 48 | 0 | 0 | 4 | 44 | 0 | 0 | 6 | 2 | 0 | 0 | 0 | 3 | 11
CC(C)c1nc(-c2cccc(NS(=O)(=O)c3ccccc3)c2)c(-c2ccnc(Nc3ccc4c(c3)CN(C)CC4)n2)s1 [GSK1649598] | 0 | 99.7 | 75 | 58 | 69 | 93.6 | 88 | 3 | 36 | 0 | 2 | 15 | 42 | 0 | 35 | 65 | 10 | 16 | 47 | 25
O=c1[nH]cc(-c2ccc(O)cc2)c2sc(-c3ccncc3)cc12 [GSK1033723] | 88 | 0 | 67 | 72 | 90.1 | 22 | 44 | 0 | 0 | 0 | 0 | 0 | 9 | 0 | 100 | 59 | 1 | 5 | 0 | 35
Cn1ccc2ncnc(Oc3ccc(NC(=O)Nc4cnn(C(C)(C)C)c4)c(Cl)c3)c21 | 35 | 33 | 26 | 16 | 0 | 1 | 5 | 0 | 0 | 25 | 29 | 17 | 10 | 3 | 11 | 43 | 0 | 20 | 2 | 6
Cc1cccc(-c2nc(Nc3ccncc3)c3sccc3n2)n1 [GW869641] | 44 | 25 | 21 | 13 | 37 | 13 | 16 | 20 | 32 | 8 | 32 | 22 | 0 | 5 | 31 | 18 | 0 | 0 | 12 | 0
CN(c1ccccc1CNc1nc(Nc2ccc3c(c2)CC(=O)N3)ncc1C(F)(F)F)S(C)(=O)=O | 0 | 3 | 83 | 80 | 64 | 89 | 76 | 0 | 0 | 88 | 0 | 0 | 35 | 69 | 93.5 | 26 | 65 | 27 | 56 | 74
CC(=O)Nc1nc2cnc(Nc3cc(NC(=O)c4cccc(CC(C)(C)C#N)c4)ccc3C)nc2s1 | 0 | 32 | 29 | 10 | 6 | 13 | 0 | 2 | 44 | 9 | 0 | 1 | 28 | 4 | 16 | 9 | 27 | 8 | 0 | 27
NC(=O)Nc1sc(-c2ccc(F)cc2)cc1C(N)=O [GW789449] | 3 | 47 | 40 | 34 | 31 | 2 | 48 | 0 | 15 | 2 | 78 | 100 | 0 | 10 | 37 | 41 | 15 | 12 | 26 | 91.4
Cl.Cl.NC[C@H](CC1CCCCC1)NC(=O)c1ccc(-c2ccnc3[nH]ccc23)s1 [GSK1581428] | 88 | 0 | 98.7 | 96.1 | 98.9 | 94.2 | 78 | 0 | 11 | 0 | 31 | 72 | 31 | 100 | 5 | 57 | 13 | 6 | 5 | 56
O=C(Nc1cccc(Oc2ccc3nccn3n2)c1)Nc1cccc(C(F)(F)F)c1 | 0 | 27 | 7 | 33 | 1 | 17 | 0 | 22 | 0 | 3 | 34 | 0 | 0 | 15 | 0 | 13 | 23 | 0 | 0 | 27
C[C@@H]1CNc2c(sc3ccc4nc(-c5ccc(O)cc5)ccc4c23)C(=O)N1 | 48 | 35 | 41 | 46 | 21 | 0 | 6 | 5 | 0 | 0 | 27 | 24 | 14 | 0 | 7 | 97.1 | 14 | 14 | 3 | 0
